Inconclusive results are not listed. Activity calls are given as the source filed them. Calls come from the whole dose curve; as a rule, active = well fitted inhibition curve with a large enough effect; inconclusive = small, poorly fitted or top-dose-only effect; inactive = flat fitted curve, though single readings scatter.
Legend:
Assay in all cases: Cytotoxic Profiling of Annotated Libraries Using Quantitative High-Throughput Screening (AID 1296008); note: nearly all actives have a fitted effect of over 60% in size
Conditions in all cases: Five cell lines viability, CellTiter-Glo ATP luminescence, 48-72 h; max response: hits give low values
CRL-7250 = system: CRL-7250
In short: (§1)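 Cells exposed to compounds for 48 or 72 hr at 37 degrees Celsius. Viability read as ATP-coupled luminescence with CellTiter-Glo after 10 min at room temperature.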

HEK293 = system: HEK293
In short: as §1

HaCat = system: HaCat
In short: as §1

Measured: max response
% is set by controls: 0 for no effect and ±100 for the full control effect.

COc1ccc(/C=C/C(=O)O[C@@H]2[C@@H](O)[C@H](C)O[C@@H](OC3C4C=COC(O[C@@H]5O[C@H](CO)[C@@H](O)[C@H](O)[C@H]5O)C4C4(CO)OC34)[C@@H]2O)cc1OC (some centres undefined)
inactive: CRL-7250 0.628% | HEK293 | HaCat

C/C1=C\C[C@H](O[C@@H]2O[C@H](CO)[C@@H](O)[C@H](O)[C@H]2O)/C(C)=C/[C@H]2OC(=O)[C@H](C)[C@@H]2CC1
inactive: CRL-7250 -3.83% | HEK293 | HaCat

C=C1CC2(C(=O)O)CC1CCC2C1(C)CCCC2(C)C(=O)OC(O)C21 (centres undefined)
inactive: CRL-7250 -12.2% | HEK293 | HaCat

COc1cc(C2OCC3C(c4ccc(OC5OC(CO)C(O)C(O)C5O)c(OC)c4)OCC23)ccc1O (centres undefined)
inactive: CRL-7250 -7.16% | HEK293 | HaCat -4.17%

COc1cc(C)c(C(=O)O[C@H]2[C@@H](O)[C@H](n3ccc(=O)[nH]c3=O)O[C@@H]2CO)c(OC)c1
inactive: CRL-7250 -3.82% | HEK293 | HaCat

COc1ccc([C@@H]2N[C@H](C(=O)O)Cc3c2[nH]c2ccccc32)cc1CN1CCN(c2ccccc2F)CC1
inactive: CRL-7250 -3.7% | HEK293 | HaCat 1.36%

O=c1c2cccnc2n(-c2cccc([N+](=O)[O-])c2)c(=O)n1Cc1ccncc1
inactive: CRL-7250 | HEK293 | HaCat -29.4%

O=C(O)c1n[nH]c2c1C[C@H]1C[C@@H]21
inactive: CRL-7250 -0.338% | HEK293 | HaCat 2.24%

COC12CC3C(C(C)C1=CC(=O)O2)C(O)C(OC(C)=O)C1C(C)(C)C(OC(C)=O)CCC31C (centres undefined)
inactive: CRL-7250 0.349% | HEK293 | HaCat -18.1%

COc1cc([C@H]2OC[C@]3(OC(C)=O)[C@@H](c4ccc(O[C@@H]5O[C@H](CO)[C@@H](O)[C@H](O)[C@H]5O)c(OC)c4)OC[C@H]23)ccc1O
inactive: CRL-7250 | HEK293 | HaCat

CCC(CCO[C@@H]1O[C@H](CO[C@H]2OC[C@](O)(CO)[C@H]2O)[C@@H](O)[C@H](O)[C@H]1O)C(C)(C)O (some centres undefined)
inactive: CRL-7250 -2.81% | HEK293 | HaCat

C/C=C1\[C@H](O[C@@H]2O[C@H](CO)[C@@H](O)[C@H](O)[C@H]2O)OC=C(C(=O)OC)[C@H]1CC(=O)OC
inactive: CRL-7250 | HEK293 | HaCat

COc1cc(/C=C/C(=O)O[C@H]2[C@H](OC(=O)/C=C/c3cc(OC)c(O)c(OC)c3)O[C@H](CO[C@@H]3O[C@H](CO)[C@@H](O)[C@H](O)[C@H]3O)[C@@H](O)[C@@H]2O)ccc1O
inactive: CRL-7250 | HEK293 | HaCat -26%

Cc1cc(C)c(S(=O)(=O)N(Cc2ccc(-c3cccc(S(C)(=O)=O)c3)cc2)Cc2ccc(C(F)(F)F)o2)c(C)c1
inactive: CRL-7250 -5.2% | HEK293 | HaCat 2.94%

C[C@@H]1C/C=C/C=C\C=C\C=C\[C@H](O[C@@H]2O[C@H](C)[C@@H](O)[C@H](N)[C@@H]2O)C[C@@H]2O[C@](O)(C[C@@H](O)C[C@H]3O[C@@H]3/C=C/C(=O)O1)C[C@H](O)[C@H]2C(=O)O
inactive: CRL-7250 2.84% | HEK293 | HaCat

C=C1CC23CC1(O)CCC2C1=CC2OC(=O)C(C)(C2O)C1C3C(=O)O (centres undefined)
inactive: CRL-7250 -8.2% | HEK293 | HaCat

CC(C)=CC/C=C(/C)[C@H]1CC[C@]2(C)[C@@H]1[C@H](O)CC1[C@@]3(C)CC[C@H](O)C(C)(C)[C@@H]3[C@@H](O[C@@H]3O[C@H](CO)[C@@H](O)[C@H](O)[C@H]3O[C@@H]3O[C@@H](C)[C@H](O)[C@@H](O)[C@H]3O)C[C@]12C (some centres undefined)
inactive: CRL-7250 -7.49% | HEK293 | HaCat

C=C[C@@]1(C)CC(=O)C2[C@](C)(O1)[C@@H](OC(C)=O)[C@@H](O)[C@H]1C(C)(C)CCC[C@]21C (some centres undefined)
inactive: CRL-7250 -2.88% | HEK293 | HaCat

COc1ccc2c(c1)O[C@H](O[C@@H]1O[C@H](CO)[C@@H](O)[C@H](O)[C@H]1O)C(=O)N2
inactive: CRL-7250 | HEK293 | HaCat -4.71%

CC(C)CNC(=O)/C=C/CCCCc1ccc2c(c1)OCO2
inactive: CRL-7250 -4.34% | HEK293 | HaCat

CC1(C)C(O)CCC2(C)C1C(O)C=C1COC(=O)C12O (centres undefined)
inactive: CRL-7250 2.08% | HEK293 | HaCat

CC(=O)N(O)CCCCCN1C(=O)CCC1=O
inactive: CRL-7250 | HEK293 | HaCat

C[C@@H]1O[C@@H](O[C@@H]2[C@@H](O)[C@H](O[C@@H]3[C@@H](O)[C@@H](O)[C@H](O[C@H]4[C@H](OC(=O)[C@]56CCC(C)(C)C[C@H]5C5=CCC7[C@@]8(C)C[C@H](O)[C@H](O[C@@H]9O[C@H](C(=O)O)[C@@H](O)[C@H](O)[C@H]9O)[C@@](C)(CO)C8[C@H](O)C[C@@]7(C)[C@]5(C)CC6)OC[C@H](O)[C@@H]4O)O[C@H]3C)OC[C@H]2O)[C@H](O)[C@H](O)[C@H]1O (some centres undefined)
inactive: CRL-7250 -17.9% | HEK293 | HaCat

Source: PubChem BioAssay (NCATS)
